Test results from PubChem BioAssay (NCATS).
Results filed as inconclusive are left out. Where a call stands in place of a potency, no number is given. Active and inactive are the calls of the source. Unless noted, calls come from the whole dose curve; as a rule, active = well fitted curve in the direction sought with a large enough effect; inconclusive = small, poorly fitted or top-dose-only effect, or another doubt; inactive = no such curve, though single readings can be large; an effect the other way counts as inactive or inconclusive.

What was measured:
[1] = AP1 Signaling Pathway (AID 357; active = well fitted curve in either direction with a large enough effect, not every such curve was filed as active;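 note: ME-180 reporter cells stimulated with EGF at its EC50 level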)
Method in brief: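 First, ME-180 AP-1-bla cells were cultured overnight at 37 °C in low-serum Opti-MEM. Next, titrated compounds with EC50 EGF were incubated 5 hours. Finally, CCF4 was added for 2.5 hours and the 460/530 nm ratio recorded.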

[2] = NFAT Signaling Pathway (AID 444; active = well fitted curve in either direction with a large enough effect, not every such curve was filed as active;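 note: carbachol stimulus at about its EC50 of 1 µM final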); settings: Jurkat NFAT-bla M1, carbachol, beta-lactamase ratio, 5 h; at 17.2 µM (top of the series) unless noted
Method in brief: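 Jurkat cells with NFAT-driven β-lactamase reporter and co-expressed M1 receptor, stimulated with carbachol (final 1 uM, ~EC50), compound titration, 5 h at 37 °C. CCF4 loaded 1 h at RT; 460/530 nm ratio gave %activity and AC50.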

[3] = Stat Signaling Pathway (AID 446; active = well fitted curve in either direction with a large enough effect, not every such curve was filed as active;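 note: ME-180 cervical cancer cells given 40 pM IL-6 alongside compound; SIE-controlled beta-lactamase reporter measured as 460/530 nm FRET emission ratio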)
Method in brief: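 Screening format detects activators and inhibitors alike: ME-180 SIE-bla cells stimulated at 40 pM IL-6 for 5 hrs with compound, then dual-emission beta-lactamase read at 405 nm excitation.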

[4] = molecular target: Glucocorticoid receptor (Homo sapiens) (UniProt P04150); test: GR-GFP Redistribution (AID 450;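 active = compounds whose dose series gives a full or clear partial fitted curve of increased nuclear translocation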; note: potency is the fitted concentration of half-maximal effect); settings: U2OS GR-GFP nuclear translocation, laser cytometry, 2 h
[5] = molecular target: Glucocorticoid receptor (Homo sapiens) (UniProt P04150); test: GR-EFC Redistribution (AID 451; calls by dose curve; note: potency is the fitted concentration of half-maximal effect); settings: CHO-K1 GR-EFC translocation, beta-gal luminescence, 2 h
Method in brief: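 CHO-K1 cells expressing nuclear EA and GR-ED fragments of b-gal; compounds titrated up to 46 uM final, 2 h at 37 C. GR nuclear translocation read as complemented b-gal luminescence after 1 h RT detection.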

[6] = molecular target: Mitogen-activated protein kinase 10 (Mus musculus) (UniProt Q61831); test: JNK3 AlphaScreen Assay (AID 530; active = well fitted curve in either direction with a large enough effect, not every such curve was filed as active;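 note: kinase came from lysate of stimulated human HepG2 cells; signal reports phosphorylation of biotinylated GST-cJun 1-79 at Ser73 with 10 µM ATP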)
Method in brief: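 Pre-activated (IL-1β/TNFα) JNK3 in HepG2 lysates phosphorylates biotin-GST-cJun(1-79), 10 uM ATP; anti-phospho-cJun(Ser73) AlphaScreen read at room temperature, pH 7.6 Tris buffer. Compounds pre-incubated 15 min as titrations.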

[7] = molecular target: 3',5'-cyclic-AMP phosphodiesterase 4B (Homo sapiens) (UniProt Q07343); test: qHTS Assay for Inhibitors of PDE-IV (AID 607; active = well fitted activation curve with a large enough effect in the main read-out, with a control signal flat, not every such curve was filed as active)
Method in brief: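 The readout is membrane depolarisation from a cAMP-sensing CNG channel, detected with a potential dye at ex 535/em 590. Cells were HEK293-derived (endogenous PDE-IV) at 1000 cells/well, titrated up to 22.9 uM final.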

[8] = qHTS Assay for Lipid Storage Modulators (AID 1519; calls by dose curve); settings: Drosophila S3 cells, BODIPY lipid droplet/cell ratio, laser cytometry, cells loaded with oleic acid; for activity change, negative = inhibition: at 25.7 µM (top of the series)
Method in brief: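 Cells seeded at 5,000 per well were treated with compounds over a concentration series and loaded with oleic acid (400 uM, as added). Lipid droplet fluorescence (488 nm excitation, 500-530 nm channel) was read by laser-scanning cytometry and normalized to 20 uM Triacsin C.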

[9] = molecular target: ATP-dependent 6-phosphofructokinase (Trypanosoma brucei brucei) (UniProt O15648); test: qHTS Assay to Find Inhibitors of T. brucei phosphofructokinase: hit validation (AID 492961);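 note: luminescence reports ADP formed as PFK phosphorylates fructose-6-phosphate with ATP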
Method in brief: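 Inhibition of parasite PFK is measured as reduced ADP formation, quantified via luciferase after ATP depletion. Assay used 0.1 mM ATP, 0.5 mM F6P, 1.25 nM enzyme, 45 min incubation.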

[10] = molecular target: Ubiquitin carboxyl-terminal hydrolase 1 (Homo sapiens) (UniProt O94782); test: Inhibitors of USP1/UAF1: Pilot qHTS (AID 504865);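 note: rhodamine fluorescence freed from ubiquitin-rhodamine substrate followed over time; top concentration of the series differs between compounds; nearly all actives have a fitted effect of over 35% in size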
Method in brief: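 1nM USP1/UAF1 + cpd, 15 min RT; start w/ Ub-Rho 150nM final; kinetic FL 480/540 nm, 6 reads q60 s. Buffer 50mM HEPES pH 7.8, 0.5mM EDTA, 1mM TCEP, 0.01% Tween-20, 0.1 mg/ml BSA.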

[11] = molecular target: Luciferin 4-monooxygenase (Photinus pyralis) (UniProt P08659); test: Biochemical firefly luciferase enzyme assay for NPC (AID 624030);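 note: purified P. pyralis luciferase at 10 nM with luciferin and ATP substrate; nearly all actives have a fitted effect of over 70% in size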
Method in brief: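 Purified P. pyralis luciferase at 10 nM in 50 mM Tris Acetate (final), luminescence read within 5 minutes of enzyme addition to compounds. Activity normalised to PTC124 versus DMSO; concentration-response curves classed by r2, magnitude and activity.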

[12] = qHTS profiling for inhibitors of Plasmodium falciparum proliferation (AID 504749); note: potency is the fitted concentration of half-maximal effect; for all read-outs here: nearly all actives have a fitted effect of over 60% in size; settings: P. falciparum in erythrocytes, SYBR Green DNA, 72 h; for activity, negative = inhibition: at 12.8 µM (top of the series)
Method in brief: (§1)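 P. falciparum-infected erythrocytes (0.3% parasitemia, 2.5% hematocrit) incubated with compound 72 h at 37 C, 5% CO2. Parasite DNA detected by SYBR Green after lysis, overnight at room temperature; normalised to 0.29 uM artemisinin and DMSO.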

C2A = test: as above; settings: P. falciparum in erythrocytes, SYBR Green DNA, 72 h; series mostly up to 12.8 µM
Method in brief: as §1

CP238 = test: as above; settings: P. falciparum in erythrocytes, SYBR Green DNA, 72 h; series mostly up to 12.8 µM
Method in brief: as §1

CP252 = test: as above; settings: P. falciparum in erythrocytes, SYBR Green DNA, 72 h; series mostly up to 12.8 µM
Method in brief: as §1

JCK = test: as above; settings: P. falciparum in erythrocytes, SYBR Green DNA, 72 h; series mostly up to 12.8 µM
Method in brief: as §1

N140 = test: as above; settings: P. falciparum in erythrocytes, SYBR Green DNA, 72 h; series mostly up to 12.8 µM
Method in brief: as §1

SC27B = test: as above; settings: P. falciparum in erythrocytes, SYBR Green DNA, 72 h; series mostly up to 12.8 µM
Method in brief: as §1

W2 = test: as above; settings: P. falciparum in erythrocytes, SYBR Green DNA, 72 h; series mostly up to 12.8 µM
Method in brief: as §1

DIV14 = test: as above; settings: P. falciparum in erythrocytes, SYBR Green DNA, 72 h; series mostly up to 12.8 µM
Method in brief: as §1

[13] = measured here: cell count channel max response
[14] = measured here: lipid channel max response

Ubiquitin carboxyl-terminal hydrolase 1 (Homo sapiens), sequence (O94782 whole entry, looked up): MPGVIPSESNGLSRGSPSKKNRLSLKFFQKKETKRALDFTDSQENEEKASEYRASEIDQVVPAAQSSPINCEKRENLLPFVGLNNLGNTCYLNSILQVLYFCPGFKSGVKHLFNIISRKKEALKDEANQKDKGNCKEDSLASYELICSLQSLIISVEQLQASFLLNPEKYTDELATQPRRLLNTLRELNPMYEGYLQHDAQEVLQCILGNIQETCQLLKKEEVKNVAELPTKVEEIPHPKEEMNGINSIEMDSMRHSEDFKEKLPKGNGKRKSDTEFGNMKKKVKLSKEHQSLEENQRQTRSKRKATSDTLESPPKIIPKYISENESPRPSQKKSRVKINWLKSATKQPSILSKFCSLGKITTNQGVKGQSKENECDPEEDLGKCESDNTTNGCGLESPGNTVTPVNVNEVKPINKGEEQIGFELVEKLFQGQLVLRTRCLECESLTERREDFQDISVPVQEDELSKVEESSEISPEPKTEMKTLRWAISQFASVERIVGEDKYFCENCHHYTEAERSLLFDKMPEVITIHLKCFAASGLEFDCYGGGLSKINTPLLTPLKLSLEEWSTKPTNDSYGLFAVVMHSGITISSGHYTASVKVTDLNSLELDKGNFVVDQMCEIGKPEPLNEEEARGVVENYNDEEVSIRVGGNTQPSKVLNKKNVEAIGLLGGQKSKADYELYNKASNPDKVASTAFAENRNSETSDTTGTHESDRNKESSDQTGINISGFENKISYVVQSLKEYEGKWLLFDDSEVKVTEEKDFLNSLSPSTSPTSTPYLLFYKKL
ATP-dependent 6-phosphofructokinase (Trypanosoma brucei brucei), sequence (O15648 whole entry, looked up): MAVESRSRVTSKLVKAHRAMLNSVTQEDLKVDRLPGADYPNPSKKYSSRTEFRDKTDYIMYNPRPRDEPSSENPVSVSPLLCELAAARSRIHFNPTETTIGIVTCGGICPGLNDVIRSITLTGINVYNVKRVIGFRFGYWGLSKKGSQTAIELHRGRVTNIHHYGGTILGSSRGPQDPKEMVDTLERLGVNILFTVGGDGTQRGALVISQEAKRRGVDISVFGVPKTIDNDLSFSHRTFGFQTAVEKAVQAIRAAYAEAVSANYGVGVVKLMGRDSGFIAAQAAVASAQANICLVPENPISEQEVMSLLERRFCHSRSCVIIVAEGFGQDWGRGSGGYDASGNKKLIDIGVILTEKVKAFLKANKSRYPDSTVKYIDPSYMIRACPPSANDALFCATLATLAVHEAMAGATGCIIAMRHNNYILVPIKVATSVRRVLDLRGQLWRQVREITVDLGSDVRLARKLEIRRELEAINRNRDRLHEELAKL
Glucocorticoid receptor (Homo sapiens), sequence (P04150 whole entry, looked up, the tested form may be a part): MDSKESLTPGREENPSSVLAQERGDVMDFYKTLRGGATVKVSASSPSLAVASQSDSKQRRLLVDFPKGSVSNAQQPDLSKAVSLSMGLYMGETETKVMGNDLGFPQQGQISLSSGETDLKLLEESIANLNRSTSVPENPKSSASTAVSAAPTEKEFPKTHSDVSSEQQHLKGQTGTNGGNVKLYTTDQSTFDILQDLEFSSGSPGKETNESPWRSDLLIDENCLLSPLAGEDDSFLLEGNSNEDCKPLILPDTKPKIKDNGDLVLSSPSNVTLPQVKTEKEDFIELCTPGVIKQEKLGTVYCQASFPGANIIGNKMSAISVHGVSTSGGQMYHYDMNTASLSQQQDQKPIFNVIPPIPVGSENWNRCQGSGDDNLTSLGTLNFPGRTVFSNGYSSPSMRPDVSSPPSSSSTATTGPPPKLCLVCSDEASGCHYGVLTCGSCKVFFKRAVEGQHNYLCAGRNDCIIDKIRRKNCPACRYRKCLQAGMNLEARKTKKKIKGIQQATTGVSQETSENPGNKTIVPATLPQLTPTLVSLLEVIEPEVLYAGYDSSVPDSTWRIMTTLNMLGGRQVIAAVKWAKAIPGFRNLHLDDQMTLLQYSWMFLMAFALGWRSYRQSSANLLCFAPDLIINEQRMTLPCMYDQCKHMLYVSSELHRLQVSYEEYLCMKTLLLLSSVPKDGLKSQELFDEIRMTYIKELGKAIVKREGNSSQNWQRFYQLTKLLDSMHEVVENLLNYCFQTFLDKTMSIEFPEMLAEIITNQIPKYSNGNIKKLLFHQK
Luciferin 4-monooxygenase (Photinus pyralis), sequence (P08659 whole entry, looked up): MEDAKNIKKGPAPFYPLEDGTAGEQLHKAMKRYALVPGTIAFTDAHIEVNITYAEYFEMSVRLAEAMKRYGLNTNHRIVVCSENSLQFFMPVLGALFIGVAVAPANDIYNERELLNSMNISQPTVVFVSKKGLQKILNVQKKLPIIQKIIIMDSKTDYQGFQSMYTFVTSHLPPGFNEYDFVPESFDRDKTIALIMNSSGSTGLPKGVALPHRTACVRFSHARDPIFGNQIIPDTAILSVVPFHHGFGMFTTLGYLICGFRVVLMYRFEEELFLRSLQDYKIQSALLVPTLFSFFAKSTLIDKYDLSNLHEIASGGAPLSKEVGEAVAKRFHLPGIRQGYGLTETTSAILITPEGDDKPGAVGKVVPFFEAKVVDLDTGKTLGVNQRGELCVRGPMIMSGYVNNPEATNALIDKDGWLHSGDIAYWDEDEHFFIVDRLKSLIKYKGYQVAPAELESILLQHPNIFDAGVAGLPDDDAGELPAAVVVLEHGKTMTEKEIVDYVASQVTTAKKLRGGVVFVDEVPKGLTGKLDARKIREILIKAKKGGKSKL
3',5'-cyclic-AMP phosphodiesterase 4B (Homo sapiens), sequence (Q07343 whole entry, looked up): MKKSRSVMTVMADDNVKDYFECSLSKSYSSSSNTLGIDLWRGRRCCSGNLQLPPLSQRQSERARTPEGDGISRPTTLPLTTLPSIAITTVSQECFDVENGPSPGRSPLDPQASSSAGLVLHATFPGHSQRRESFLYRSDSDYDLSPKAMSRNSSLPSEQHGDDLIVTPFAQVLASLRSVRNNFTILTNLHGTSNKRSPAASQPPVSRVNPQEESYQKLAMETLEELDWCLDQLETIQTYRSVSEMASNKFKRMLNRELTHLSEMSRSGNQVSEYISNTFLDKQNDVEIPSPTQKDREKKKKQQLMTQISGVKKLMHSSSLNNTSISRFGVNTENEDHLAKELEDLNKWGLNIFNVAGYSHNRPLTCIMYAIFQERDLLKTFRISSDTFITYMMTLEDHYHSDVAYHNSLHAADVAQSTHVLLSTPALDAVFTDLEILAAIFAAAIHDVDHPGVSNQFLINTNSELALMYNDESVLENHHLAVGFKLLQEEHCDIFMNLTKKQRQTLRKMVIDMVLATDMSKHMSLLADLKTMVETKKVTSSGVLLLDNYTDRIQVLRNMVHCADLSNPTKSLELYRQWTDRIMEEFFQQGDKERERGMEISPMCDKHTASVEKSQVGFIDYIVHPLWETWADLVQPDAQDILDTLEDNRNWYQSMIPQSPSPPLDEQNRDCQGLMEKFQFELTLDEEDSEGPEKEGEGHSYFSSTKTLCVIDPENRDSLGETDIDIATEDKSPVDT

CC[C@](C)(CN(C)C)OC(=O)c1ccccc1
outcome [1]: inactive | activity change, negative = inhibition [2]: -26.6% (inactive) | outcome [3]: inactive | Potency [4]: > 20.6 µM (inactive) | Potency [5]: > 20.6 µM (inactive) | Potency [6]: inactive | outcome [7]: inactive | activity change, negative = inhibition [8]: -5.12% (inactive) | max response [8, 13]: -9.58% | max response [8, 14]: -16.2% | outcome [9]: inactive | Potency [10]: inactive | Potency [11]: inactive | activity, negative = inhibition ([12]; parasite line A): 5.48% (inactive) | activity, negative = inhibition ([12]; parasite line B): 4.88% (inactive) | Potency (C2A): inactive | Potency (CP238): inactive | Potency (CP252): inactive | Potency (JCK): inactive | Potency (N140): inactive | Potency (SC27B): inactive | Potency (W2): 2.87 µM (active)

COC(=O)[C@@H]1[C@@H]2C[C@H]3c4[nH]c5cc(OC)ccc5c4CCN3C[C@@H]2C[C@H](OC(=O)c2cc(OC)c(OC)c(OC)c2)[C@H]1OC
outcome [1]: inactive | activity change, negative = inhibition [2]: -10.5% (inactive) | outcome [3]: inactive | Potency [4]: > 20.6 µM (inactive) | Potency [5]: > 20.6 µM (inactive) | Potency [6]: inactive | outcome [7]: inactive | activity change, negative = inhibition [8]: -6.07% (inactive) | max response [8, 13]: -5.3% | max response [8, 14]: -12.8%

C[N+]1(C)CCC[C@H]1C(=O)[O-]
outcome [1]: inactive | activity change, negative = inhibition [2]: -2.21% (inactive) | outcome [3]: inactive | Potency [4]: > 20.6 µM (inactive) | Potency [5]: > 20.6 µM (inactive) | Potency [6]: inactive | outcome [7]: inactive | activity change, negative = inhibition [8]: -1.16% (inactive) | max response [8, 13]: 6.12% | max response [8, 14]: 4.64%

C[C@@]12C=CC(=O)C=C1CC[C@H]1[C@H]3CC[C@](O)(C(=O)CO)[C@]3(C)CC(=O)[C@@H]12
outcome [1]: inactive | activity change, negative = inhibition [2]: -19.6% (inactive) | outcome [3]: inactive | Potency [6]: inactive | outcome [7]: inactive | activity change, negative = inhibition [8]: -0.593% (inactive) | max response [8, 13]: 0.532% | max response [8, 14]: 0.96%

OCCOCCN1CCN([C@@H](c2ccccc2)c2ccc(Cl)cc2)CC1
outcome [1]: inactive | outcome [3]: inactive | Potency [6]: inactive | outcome [7]: inactive | activity change, negative = inhibition [8]: -0.885% (inactive) | max response [8, 13]: 8.41% | max response [8, 14]: 6.93% | Potency [10]: inactive

CC(C)(C)NC[C@@H](O)COc1ccccc1C1CCCC1
outcome [1]: inactive | activity change, negative = inhibition [2]: -6.56% (inactive) | outcome [3]: inactive | Potency [5]: > 20.6 µM (inactive) | Potency [6]: inactive | activity change, negative = inhibition [8]: 1.2% (inactive) | max response [8, 13]: -14.9% | max response [8, 14]: -12.5% | outcome [9]: inactive | Potency [10]: inactive | Potency [11]: inactive | Potency ([12]; parasite line B): 3.16 µM (active) | Potency (CP238): 3.16 µM (active) | Potency (CP252): 3.16 µM (active) | Potency (DIV14): 2.03 µM (active) | Potency (JCK): 3.16 µM (active) | Potency (N140): 3.16 µM (active) | Potency (SC27B): 3.55 µM (active) | Potency (W2): 0.572 µM (active)

Cc1ccsc1/C=C\C1=NCCCN1C
outcome [1]: inactive | outcome [3]: inactive | Potency [4]: > 20.6 µM (inactive) | Potency [5]: > 20.6 µM (inactive) | Potency [6]: inactive | outcome [7]: inactive | activity change, negative = inhibition [8]: -1.64% (inactive) | max response [8, 13]: -9.18% | max response [8, 14]: -10.2% | outcome [9]: inactive | Potency [11]: inactive | activity, negative = inhibition ([12]; parasite line A): 10.5% (inactive) | activity, negative = inhibition ([12]; parasite line B): 9.61% (inactive) | Potency (C2A): inactive | Potency (CP238): inactive | Potency (CP252): inactive | Potency (DIV14): inactive | Potency (JCK): inactive | Potency (N140): inactive | Potency (SC27B): inactive | Potency (W2): inactive

COCCOC(=O)C1=C(C)NC(C)=C(C(=O)OC(C)C)[C@H]1c1cccc([N+](=O)[O-])c1
outcome [1]: inactive | activity change, negative = inhibition [2]: -10.3% (inactive) | outcome [3]: inactive | Potency [5]: > 20.6 µM (inactive) | Potency [6]: inactive | outcome [7]: inactive | activity change, negative = inhibition [8]: -3.07% (inactive) | max response [8, 13]: -5.25% | max response [8, 14]: -6.94% | Potency [10]: inactive

CO[C@@H]1C[C@H](O[C@H]2[C@@H](C)[C@H](O[C@@H]3O[C@@H](C)C[C@@H](N(C)C)[C@@H]3OC(C)=O)[C@H](C)C[C@]3(CO3)C(=O)[C@H](C)[C@H](OC(C)=O)[C@H](C)[C@H](C)OC(=O)[C@@H]2C)O[C@H](C)[C@@H]1OC(C)=O
outcome [1]: inactive | activity change, negative = inhibition [2]: 11.7% (inactive) | outcome [3]: inactive | Potency [6]: inactive | outcome [7]: inactive | activity change, negative = inhibition [8]: -1.3% (inactive) | max response [8, 13]: -6.43% | max response [8, 14]: -9.02% | outcome [9]: inactive | Potency [10]: inactive | Potency [11]: inactive | activity, negative = inhibition ([12]; parasite line A): -21.7% (inactive) | activity, negative = inhibition ([12]; parasite line B): -14.9% (inactive) | Potency (C2A): inactive | Potency (CP238): inactive | Potency (CP252): inactive | Potency (DIV14): inactive | Potency (JCK): inactive | Potency (N140): inactive | Potency (SC27B): inactive

C[C@H](O)Cn1cnc2c1c(=O)n(C)c(=O)n2C
outcome [1]: inactive | activity change, negative = inhibition [2]: 18.8% (inactive) | outcome [3]: inactive | Potency [6]: inactive | activity change, negative = inhibition [8]: 0.562% (inactive) | max response [8, 13]: -2.3% | max response [8, 14]: -3.77% | outcome [9]: inactive | Potency [10]: inactive | Potency [11]: inactive | activity, negative = inhibition ([12]; parasite line A): 7.57% (inactive) | activity, negative = inhibition ([12]; parasite line B): -0.935% (inactive) | Potency (C2A): inactive | Potency (CP238): inactive | Potency (CP252): inactive | Potency (DIV14): inactive | Potency (JCK): inactive | Potency (N140): inactive | Potency (SC27B): inactive | Potency (W2): inactive

C=CCO[C@@H](Cn1ccnc1)c1ccc(Cl)cc1Cl
outcome [1]: inactive | outcome [3]: inactive | Potency [4]: > 20.6 µM (inactive) | Potency [5]: > 20.6 µM (inactive) | Potency [6]: inactive | outcome [7]: inactive | activity change, negative = inhibition [8]: -0.8% (inactive) | max response [8, 13]: -10.1% | max response [8, 14]: -7.51%

C[N+](C)(CCCOc1ccccc1)c1ccccc1
outcome [1]: inactive | activity change, negative = inhibition [2]: -17.9% (inactive) | outcome [3]: inactive | Potency [5]: > 20.6 µM (inactive) | Potency [6]: inactive | outcome [7]: inactive | activity change, negative = inhibition [8]: 3.08% (inactive) | max response [8, 13]: 0.349% | max response [8, 14]: 5.95% | Potency [10]: inactive

O=C(N[C@@H](CO)[C@@H](O)c1ccc([N+](=O)[O-])cc1)C(Cl)Cl
outcome [1]: inactive | activity change, negative = inhibition [2]: -12.6% (inactive) | outcome [3]: inactive | Potency [6]: inactive | outcome [7]: inactive | activity change, negative = inhibition [8]: -1.53% (inactive) | max response [8, 13]: 11.1% | max response [8, 14]: 8.81% | Potency [10]: inactive
